Shown are actives, neighbours in structure and some others; about 5.7% of the full set was active somewhere.
HEK293 tox: qHTS of GLP-1 Receptor Inverse Agonists: Cytotox Screen; HEK293 cAMP-luciferase reporter cells, luminescence, 24 h; Potency, µM (doses to about 38.3 µM), without a hit: top-dose activity change, negative = inhibition, actives largely listed as inhibitors; 410,000 tested, 0.13% active;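 also: loss of luciferase light is scored as toxicity; potency is read from the fitted curve at half-maximal effect; % is scaled to controls: 0 for no effect and ±100 for the full control effect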
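Seeding density was 200 cells/uL; after overnight-length (12 h) culture, 23 nL compounds went on for 24 h at 37 °C. Readout used a luciferase detection reagent, luminescence taken after 12 min at room temperature.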
D3 ag: qHTS of D3 Dopamine Receptor Agonist: qHTS; 410,000 tested, 0.58% active; D(3) dopamine receptor (Homo sapiens), P35462; max activation, %; D3R DiscoveRx beta-arrestin cells, luminescence, 90 min; AID 652048, 2013; in the data active = max activation above about 30%; also: 0% is about no effect
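Agonist mode: compounds and dopamine controls were applied to plated cells for 90 min at 37 degrees C after an overnight attachment at 1500 cells/well. Luminescent read-out followed 30 - 60 minutes at room temperature with DiscoveRx detection reagent.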
GLP-1R agonist: qHTS of GLP-1 Receptor Agonists; Glucagon-like peptide 1 receptor (Homo sapiens), P43220; HEK293 GLP-1R CRE-luciferase, luminescence, 4-6 h; cells express a hypersensitive GLP-1R form; Potency, µM (top dose mostly 45.6 µM), for the others: top-dose activation, most hits filed as activators; 380,000 tested, 0.007% active; also: potency is read from the fitted curve at half-maximal effect; % of control where 0% means no effect
ClpP mod: qHTS Assay for Activators of ClpP | ATP-dependent Clp protease proteolytic subunit (Bacillus subtilis (strain 168)), P80244 | purified B. subtilis ClpP, FRET peptide cleavage, 20 min | Potency, µM (doses to about 57.5 µM), without a hit: top-dose activity change, negative = active | 340,000 tested, 1.9% active; active = well fitted falling curve with a large enough effect; inconclusive = small, poorly fitted or top-dose-only effect; inactive = no such curve, though single readings can be large or run the other way; also: potency is read from the fitted curve at half-maximal effect; the source files actives as falling curves though it sought activators and does not explain the sign; nearly all actives have a fitted effect of over 65% in size
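Buffer: 100 mM Tris/HCl pH8, 100 mM KCl, 0.05% low protease BSA, 2.5% glycerol, 0.01% Tween-20. ClpP 10 microg/mL final; 20 min RT; delta FRET normalized to ADEP and DMSO controls.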
GLP-1R inv ag: qHTS of GLP-1 Receptor Inverse Agonists (Inhibition Mode); Glucagon-like peptide 1 receptor (Homo sapiens), P43220; HEK293 GLP-1R CRE-luciferase, luminescence, 24 h; GLP-1R form is constitutively active; Potency, µM (highest dose often 38.3 µM), without a hit: at the top dose activity change, negative = inhibition, usual class: inhibitors; 410,000 tested, 1.6% active; AID 624417, 2012; also: potency is read from the fitted curve at half-maximal effect; % is scaled to controls: 0 for no effect and ±100 for the full control effect; nearly all actives have a fitted effect of over 55% in size
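Stable HEK293 clone (constitutively active GLP-1R + cAMP-response luciferase); 200 cells/uL plated, 12 h pre-culture, compound 24 hr, 37 deg C/5% CO2; detection reagent 12 min RT; luminescence.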
DRD3 antagonist: qHTS of D3 Dopamine Receptor Antagonist: qHTS | D(3) dopamine receptor (Homo sapiens), P35462 | D3R cells, DiscoveRx beta-arrestin luminescence, antagonist mode; hits give low values | max response, negative = inhibition, % | 360,000 tested, 2.5% active; in the data active = max response below about -50%; inconclusive = no clear call, values can overlap the other calls; also: % is scaled to controls: 0 for no effect and ±100 for the full control effect
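Cells expressing the human receptor were seeded at 1500 cells/well, incubated overnight at 37 degrees C in 5% CO2, then exposed to library compounds with dopamine controls for 90 minutes at 37 degrees C before luminescent detection.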
* hit, by the source's call; ? = inconclusive; / = no result given. Unless noted, calls follow the shape of the dose curve; as a rule, active = well fitted curve in the direction sought with a large enough effect; inconclusive = small, poorly fitted or top-dose-only effect, or another doubt; inactive = no such curve, though single readings can be large; an effect the other way counts as inactive or inconclusive.

SMILES	HEK293 tox	D3 ag	GLP-1R agonist	ClpP mod	GLP-1R inv ag	DRD3 antagonist
CCN1C(C(=O)c2ccccc2)=C(OC(=O)c2ccccc2OC)c2ccccc2S1(=O)=O	?	3	/	-2%	10µM*	/
CCOC(=O)NC(=O)COC(=O)c1ccc(Sc2ncn[nH]2)c([N+](=O)[O-])c1	2%	-9	0%	16µM*	4%	-5
Cc1cccc(C)c1N1C(=O)CC(Sc2ccccc2N)C1=O (configuration not stated)	-10%	-6	-2%	2%	15%	-16
COc1ccccc1C(c1c(N)n(C)c(=O)n(C)c1=O)C(C)[N+](=O)[O-] (configuration not stated)	-8%	2	6%	/	-1%	1
COc1ccc(-c2cc(C(F)(F)F)nc(N3CCCCCC3)n2)cc1	11%	-6	-12%	22µM*	-9%	-16
CCCOc1cccc(C2c3c(oc4cc(C)c(C)cc4c3=O)C(=O)N2CCCN2CCOCC2)c1 (configuration not stated)	-10%	-4	-1%	-6%	-19%	/
CCC/C(=N\NC(=O)c1csc(C)c1C)c1cccs1	4%	-10	3%	-1%	?	-51*
Cc1ccc(/C=C/C(=O)O)cc1S(=O)(=O)NCc1ccco1	-3%	41*	8%	/	0%	10
O=C(N/N=C/c1c[nH]c2ccc(Br)cc12)c1ccn(Cc2ccc(Cl)cc2Cl)n1	-9%	5	-2%	?	11µM*	?
COc1nnc(-c2ccc(N3CCOCC3)c(NC(=O)C3CCCCC3)c2)c2ccccc12	9%	1	-1%	-1%	34%	16
c1ccc2c3c(cc(N4CCOCC4)c2c1)OC1(N2CCOCC2)CCCCC1O3 (configuration not stated)	?	-5	4%	32µM*	-28%	7
Cc1cc(NC(=O)NC(=O)c2ccccc2NC(=O)CN(C)C)ccc1Oc1ncc(Br)cn1	?	-2	12%	1%	?	5
Cc1ccc(CN(Cc2ccco2)C(=O)COc2c(C)cc(C)cc2C)cc1	3%	-6	/	-1%	2.8µM*	/
OC(CNc1ccccc1)COc1ccc(OCC(O)CNc2ccccc2)cc1 (configuration not stated)	13%	1	-29%	-7%	6.3µM*	-20
COCCNC(=O)CSc1ccc(Cl)cc1	0%	4	4%	/	-2%	4
CCCNC(=O)c1c(CSc2ccc(Cl)cc2)noc1C(=O)NCc1ccccc1	5%	-12	2%	-3%	5µM*	0
Cc1ccc2c(c1)c1c(c(=O)n(-c3ccccc3C)c(=O)n1CC(=O)NCc1ccccc1)n2C	1%	0	0%	4%	6%	/
Cc1ccc(SC/C(O)=C(\C#N)c2nc3ccccc3s2)cc1	-3%	8	-8%	25µM*	11%	15
CC(C)C(=O)N1C2CCC1CC(O)(c1ccc(F)cc1)C2 (configuration not stated)	1%	-8	-10%	0%	4%	-67*
CCOC(=O)C1(C)CCCCCN1C(=O)c1ccc(OC)cc1 (configuration not stated)	0%	-3	-4%	-1%	5%	0
O=C(CC1(O)C(=O)N(CCc2ccccc2)c2ccc(Br)cc21)c1ccccc1 (configuration not stated)	-7%	5	2%	-1%	?	/
OC(COCc1ccc(Cl)cc1)CN1CCN(c2ccccn2)CC1 (configuration not stated)	-16%	59*	18%	-4%	-29%	0
Cc1ccc(Cl)cc1N1CCN(CCNC(=O)Nc2ccccc2Cl)CC1	-6%	-25	1%	1%	-21%	/
COc1ccc(S(=O)(=O)N(C)c2ccc(C(=O)N3CCCCC3)cc2)cc1	-1%	38*	0%	-19%	-22%	23
Cc1ccc([N+](=O)[O-])cc1NC(=O)CN1CCC(C)CC1	18%	-12	3%	0%	30%	-84*
SMILES	HEK293 tox	D3 ag	GLP-1R agonist	ClpP mod	GLP-1R inv ag	DRD3 antagonist
O=C(NCCNC(=O)c1ccc(Br)o1)c1cccnc1	3%	0	-3%	25µM*	2%	15
O=C1c2cccc3c([N+](=O)[O-])ccc(c23)C(=O)N1c1ccccn1	394%	-10	-19%	-6%	?	-100*
CCc1ccc2oc(-c3cc(NC(=O)COc4ccc(C)cc4)ccc3O)nc2c1	/	/	/	-1%	/	/
CCN(C(=O)c1cnc(N2CCN(c3ncccn3)CC2)c2ccccc12)c1cccc(Cl)c1	-19%	3	-4%	-4%	10µM*	25
O=C1c2cccnc2C(O)N1Cc1ccc(F)cc1 (configuration not stated)	4%	4	0%	-3%	4%	-66*
Cn1c(Cc2ccccc2)nnc1SCC(=O)NC1CCCCC1	10%	-2	4%	-3%	15%	-23
Cn1c(=O)n(Cc2ccccc2)c(=O)c2c1nc(NCC1CCCO1)n2Cc1ccccc1 (configuration not stated)	?	-11	1%	-2%	4µM*	17
COP(=O)(OC)OC(c1ccc(Cl)cc1)P(=O)(OC)OC (configuration not stated)	/	84*	-2%	/	/	/
COc1ccccc1-c1cc(NC(C)=O)c2ncc(-c3cccc(C(C)=O)c3)n2c1	3%	4	1%	-7%	-9%	17
O=C1COc2ccc(-c3cc(-c4ccccc4)c4c(n3)-c3cc(Cl)ccc3OC4)cc2N1	1%	-7	-3%	-7%	-2%	/
Nc1c(C(=O)NCCc2ccccc2)sc2nc(N3CCOCC3)c3c(c12)CCCC3	19%	3	22%	/	8.9µM*	2
Cc1ccccc1Oc1ccc2c(c1)[C@@H]1C[C@H]3[C@@H](C(=O)N1CC2)[C@H](C)ON3C	0%	31*	9%	-4%	-6%	63
O=C(OCCN1CCCCC1)c1cccc(Cl)c1	-9%	-6	5%	-1%	17%	-102*
CSc1ccc(CN2CCc3c([nH]c4ccccc34)C2)cc1	5%	-11	0%	-24%	?	?
CC1CN(C(=O)COC(=O)c2ccc(Cl)c(S(=O)(=O)N3CCCCC3)c2)CC(C)O1 (configuration not stated)	-6%	3	16%	/	-15%	6
CCCCC(O)c1ccccc1 (configuration not stated)	/	0	/	/	/	/

Screening results deposited in PubChem BioAssay by National Center for Advancing Translational Sciences (NCATS).
